According to PubChem BioAssay (NCI):
The panel holds about 83,000 compounds, 20% with a hit somewhere; the sample as a whole holds those more often.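 Growth was measured after 48 h exposure to one concentration of compound in 96-well plates. Values under 10 count as active.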 Active and inactive are the calls of the source.

How the values were obtained:
Assay in all cases: NCI-60 one-dose screen, 48 h (100 = growth as untreated, 0 = no growth, -100 = all killed)
Conditions in all cases: 10 µM
[1] = tested on: NCI-H23 lung
[2] = tested on: NCI-H226 lung
[3] = tested on: NCI-H322M lung
[4] = tested on: HOP-62 NSCLC
[5] = tested on: NCI-H460 lung
[6] = tested on: NCI-H522 lung
[7] = tested on: A549/ATCC NSCLC
[8] = tested on: 786-0 renal
[9] = tested on: COLO 205 colon
[10] = tested on: DU-145 prostate

Measured: growth

O=C1/C(=C\c2ccc(F)cc2)CN(C(=O)c2ccc([N+](=O)[O-])cc2)C/C1=C\c1ccc(F)cc1
inactive: [1] 49.3% | [2] 38.2% | [3] 76.3% | [4] 32.9% | [5] 68.4% | [6] 46.9% | [7] 52.9% | [8] 20.3% | [9] 38.8% | [10] 25.5%

CC1(C)Cc2c(sc3ncn4nc(-c5ccc(O)cc5)nc4c23)CO1
inactive: [1] 90.9% | [2] 57.9% | [3] 90.4% | [4] 79.2% | [5] 63.2% | [6] 53.5% | [7] 63% | [8] 74.9% | [9] 114% | [10] 76.1%

CCCCCCCCCCCCCCCC(=O)OC1[C@@H](OC(=O)CCCCCCCCCCCCCCC)[C@@H](C(=O)N[C@@H](CCCCN)C(=O)OC)O[C@H]1n1cnc2c(=O)[nH]c(NC(=O)C(C)C)nc21 (stereo not given in full)
inactive: [1] 97.8% | [2] 102% | [3] 89.6% | [4] 104% | [5] 101% | [6] 84.4% | [7] 99.8% | [8] 98.1% | [9] 101% | [10] 107%

C#Cc1ccc(-n2c(/C=C/c3ccc4ccccc4c3)nc3ncccc3c2=O)cc1
active: [6] 8.75%
inactive: [1] 67.5% | [2] 13.2% | [3] 71.9% | [4] 63% | [5] 39% | [7] 34% | [8] 54.3% | [9] 26% | [10] 60.1%

COc1ccc(-c2nn(-c3cccc(NC(=O)c4cccc(C(F)(F)F)c4)c3)cc2-c2ccncc2)cc1Cl
active: [5] 8.19% | [6] -20.1%
inactive: [1] 52% | [2] 52.1% | [3] 47.3% | [4] 41.9% | [7] 19.8% | [8] 17.1% | [9] 17.3% | [10] 50.5%

Nc1ccc2c(c1)Cc1cc(N)c(Br)cc1-2
inactive: [1] 92.1% | [2] 106% | [3] 113% | [4] 93.4% | [5] 97% | [6] 96.7% | [7] 100% | [8] 120% | [9] 107% | [10] 121%

Oc1[nH]c2cc(Cl)ccc2c1/C=c1/ccc2c(c1)N=C(c1cc(F)cc(F)c1)N=2
inactive: [1] 28.3% | [2] 55.1% | [3] 49.1% | [4] 25.3% | [7] 37.9% | [8] 36.7%
active: [5] 6.1% | [6] -3.39% | [9] -0.0984% | [10] -8.59%

COc1ccc2c(c1)sc1nc(-c3ccccc3)c(-c3ccsc3)n12
active: [5] 7.9% | [6] -13.4% | [9] 3.28% | [10] 3.69%
inactive: [1] 36% | [2] 55.8% | [3] 53.4% | [4] 36.8% | [7] 31.1% | [8] 57.5%

CC(C)=CCc1cc(O)cc2c1OC(C=C(C)C)C1=C2C(=O)C2=C(NCCS2(=O)=O)C1=O (stereo not given)
active: [1] -48.7% | [2] -17.6% | [3] -17.5% | [4] -12.6% | [5] 3.29% | [6] -20.6% | [7] 2.33% | [9] -61.3% | [10] -95.3%
inactive: [8] 22.9%

CSC1=NCCCC1
inactive: [1] 112% | [2] 97.3% | [3] 113% | [4] 112% | [5] 108% | [6] 102% | [7] 102% | [8] 111% | [9] 113% | [10] 118%

Cc1nc2c(c(=O)[nH]1)OCN(Cc1ccccc1)C2
inactive: [1] 100% | [2] 103% | [3] 105% | [4] 107% | [5] 110% | [6] 111% | [7] 112% | [8] 101% | [9] 112% | [10] 108%

O=c1c2ccccc2nc(SCCN2CCCCC2)n1CCc1ccccc1
inactive: [1] 77.5% | [2] 101% | [3] 97.6% | [4] 89% | [5] 105% | [6] 89.2% | [7] 87.9% | [8] 86.7% | [9] 74.7% | [10] 101%

COc1ccc(-c2nc3ncccn3c2-c2nnc(-c3ccsc3C)o2)cc1
inactive: [1] 80.5% | [2] 61.6% | [3] 84.4% | [4] 23.8% | [5] 59.9% | [6] 53.6% | [7] 78.8% | [8] 90.9% | [9] 110% | [10] 88.3%

CCCCOc1ccc(NC(=O)Nc2nnc(C)s2)cc1
active: [6] -36.8%
inactive: [1] 96.8% | [2] 101% | [3] 103% | [4] 102% | [5] 102% | [7] 41.4% | [8] 93.5% | [9] 120% | [10] 120%

Fc1ccc2nc(-c3nc(-c4ccccc4)n4ccccc34)[nH]c2c1
active: [2] -11.9% | [3] -9.9% | [4] -76.2% | [5] -57% | [6] -41.2% | [7] -22.6% | [8] 0.317% | [10] -6.4%
inactive: [1] 57% | [9] 16.1%

CN(C)CCS(=O)(=O)CCN(C)C
inactive: [1] 107% | [2] 105% | [3] 113% | [4] 108% | [5] 97% | [6] 117% | [7] 106% | [8] 98.7% | [9] 105% | [10] 103%

N#CCCN1C/C(=C/c2ccc(Cl)cc2)C(=O)/C(=C/c2ccc(Cl)cc2)C1
active: [1] -29.9% | [2] -56.8% | [3] -22.1% | [4] -58% | [5] -49.9% | [6] -82.2% | [7] -35.9% | [8] -70.5% | [9] -84.3% | [10] -30.7%

COc1cc(-c2nnc(-c3c(-c4ccc(F)cc4)nc4ccccn34)o2)cc(OC)c1OC
inactive: [1] 80.8% | [2] 53.7% | [3] 91.8% | [4] 62.9% | [5] 52.5% | [7] 70.7% | [8] 64.7% | [9] 107% | [10] 77%
active: [6] 4.71%

CC(=O)c1nc2ccccc2n1CCN1CCN(C)CC1
active: [6] 0.166% | [9] 2.73% | [10] -3.03%
inactive: [1] 46.2% | [2] 90.9% | [3] 31.9% | [4] 41% | [5] 13.1% | [7] 31.2% | [8] 78.6%

CCN(CC)CCC(=O)Nc1cccc2c1C(=O)c1c(c(O)c3ccccc3c1O)C2=O
active: [8] 4.91%
inactive: [1] 62% | [2] 29% | [3] 56.7% | [4] 47.9% | [5] 15.5% | [6] 46.4% | [7] 33.7% | [9] 51.3% | [10] 51.2%

O=C(Nc1cccc(-n2cc(-c3ccncc3)c(-c3cc(O)cc(Cl)c3)n2)c1)c1ccc(N2CCOCC2)c(C(F)(F)F)c1
active: [4] -2.19% | [5] -26% | [7] 9.62%
inactive: [1] 15.4% | [2] 94.7% | [3] 43.5% | [6] 18.8% | [8] 36.6% | [9] 80.5% | [10] 38%

COc1ccc(/C=C2/CN(C(=O)c3ccccc3F)C/C(=C\c3ccc(OC)cc3)C2=O)cc1
inactive: [1] 73.6% | [2] 57.8% | [3] 82.9% | [4] 75.8% | [5] 94% | [6] 38.3% | [7] 63.2% | [8] 56.9% | [9] 59.1% | [10] 42.1%

c1ccc2c(c1)oc1c3cccnc3ccc21
inactive: [1] 86.8% | [2] 87.4% | [3] 66% | [4] 86.7% | [5] 81.6% | [6] 89.8% | [7] 94.1% | [8] 94.4% | [9] 104% | [10] 102%

C#Cc1ccc(-n2c(/C=C/c3cc(OC)cc(OC)c3)nc3ncccc3c2=O)cc1
inactive: [1] 89% | [2] 65.8% | [3] 72.5% | [4] 48.6% | [5] 94.6% | [7] 68.4% | [8] 81% | [9] 117% | [10] 93.2%
active: [6] 7.88%

Cc1cc(O)c(C(C)(C)C)cc1Sc1cc(C(C)(C)C)c(O)cc1C
inactive: [1] 44.5% | [2] 84.3% | [3] 81.6% | [4] 62% | [5] 42% | [6] 48.3% | [7] 35.2% | [8] 79.9% | [9] 90.7% | [10] 50%

COc1ccc(OC)c2c1C(=O)CC2C (stereo not given)
inactive: [1] 102% | [2] 101% | [3] 96.5% | [4] 101% | [5] 104% | [6] 110% | [7] 103% | [8] 108% | [9] 106% | [10] 107%

CCN1CCC(CCOC)(CN2c3ccccc3Sc3ccc(Cl)cc32)C1 (stereo not given)
inactive: [1] 63.5% | [2] 73.9% | [3] 65.7% | [4] 58.3% | [5] 24.1% | [6] 65.1% | [7] 61.1% | [8] 48.7% | [9] 40% | [10] 69.5%
